PubChem BioAssay (EPA / NIEHS)
The source made the active and inactive calls. How the source made its calls: active means hit-call score of the fitted dose curve at least 0.9, where 1 is the maximum; inactive means score below 0.9.

Experiments:
[1] = biological target: Transcription factor E2F1 (Homo sapiens) (UniProt Q01094); test: ATG_E2F_CIS: Attagene CIS-FACTORIAL HepG2 Assay for human E2F Transcription Factor 1 (AID 2282935); settings: HepG2 Attagene cis-reporter, E2F reporter RNA transcripts; actives raise or lower the signal
How it was run: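 Cis-element reporter mRNA induction in transiently transfected HepG2, 24 h exposure. Activity fitted in both directions relative to DMSO negative control.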

[2] = ATG_E_Box_CIS: Attagene CIS-FACTORIAL HepG2 Assay for human Enhancer Box (E-box) (AID 2282936); settings: HepG2 E-box cis-reporter transcription, actives raise or lower the signal
How it was run: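 Cells: HepG2 (human liver), transient MRTU transfection. Exposure 24 h. RNA → oligo(dT) RT → PCR → 6-FAM label → HpaI → CE. Activity fitted both directions relative to DMSO.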

[3] = ATG_M_61_CIS: Attagene CIS-FACTORIAL HepG2 Assay for M61 Transcription Factor (Internal Marker) (AID 2282937); settings: HepG2 Attagene CIS-FACTORIAL M61 internal marker reporter; actives raise or lower the signal
How it was run: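 HepG2 cells transiently transfected with cis-element-driven multiple reporter transcription units, dosed for 24 h. Reporter mRNA measured by RT-PCR, 6-FAM primer-extension labelling, HpaI digestion and capillary electrophoresis; bidirectional fit versus DMSO baseline.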

[4] = ATG_EGR_CIS: Attagene CIS-FACTORIAL HepG2 Assay for human Early Growth Response 1 (EGR1) (AID 2282938); settings: HepG2 Attagene CIS-FACTORIAL EGR reporter mRNA; actives raise or lower the signal
How it was run: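 HepG2 cells transiently transfected with cis-promoter-driven multiplexed reporter transcription units; reporter mRNA measured 24 h after compound dosing by RT-PCR, 6-FAM primer extension, HpaI digestion and capillary electrophoresis. Bidirectional fit versus DMSO baseline.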

[5] = ATG_M_19_CIS: Attagene CIS-FACTORIAL HepG2 Assay for M19 Transcription Factor (Internal Marker) (AID 2282939); settings: HepG2 Attagene CIS-FACTORIAL M19 internal marker reporter; actives raise or lower the signal
How it was run: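 HepG2, MRTU transient transfection, 24 h dosing. Total RNA → RT-PCR → 6-FAM primer extension → HpaI digest → CE fluorescence. Bidirectional curve fit, DMSO negative control.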

[6] = ATG_ERE_CIS: Attagene CIS-FACTORIAL HepG2 Assay for Estrogen Response Element (ERE) (AID 2282940); settings: HepG2 ERE cis-reporter, Attagene RNA transcript; actives raise or lower the signal
How it was run: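 After a 24 h chemical treatment, RNA from reporter-transfected HepG2 cells is reverse-transcribed, PCR-amplified and fluorescently labelled. Fragments separated by capillary electrophoresis give reporter signal; DMSO serves as negative control.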

[7] = ATG_Ets_CIS: Attagene CIS-FACTORIAL HepG2 Assay for human Erythroblast Transformation Specific (ETS) (AID 2282941); settings: HepG2 ETS cis-reporter transcription, actives raise or lower the signal
How it was run: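 HepG2 cells transiently transfected with cis-promoter reporter transcription units were dosed for 24 h; reporter mRNA was measured by RT-PCR, 6-FAM primer extension, HpaI digestion and capillary electrophoresis, with bidirectional fitting against DMSO baseline.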

[8] = biological target: Hepatocyte nuclear factor 3-beta (Homo sapiens) (UniProt Q9Y261); test: ATG_FoxA2_CIS: Attagene CIS-FACTORIAL HepG2 Assay for human Forkhead box A2 (FOXA2) (AID 2282942); settings: HepG2 cis-reporter transcription factor activity, 24 h; actives raise or lower the signal
How it was run: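 HepG2 cells transiently transfected with multiple cis-regulated reporter transcription units, dosed for 24 h. Reporter mRNA measured by RT-PCR, 6-FAM labelling, HpaI digestion and capillary electrophoresis; bidirectional fitting against DMSO baseline.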

[9] = ATG_FoxO_CIS: Attagene CIS-FACTORIAL HepG2 Assay for human Forkhead box O (FoxO) (AID 2282943); settings: HepG2 Attagene cis-reporter, FoxO element, mRNA; actives raise or lower the signal
How it was run: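 Endogenous transcription factor activity read from multiplexed cis-promoter reporter transcripts in transiently transfected HepG2, 24 h after dosing. Reporter RNA measured via RT-PCR plus capillary electrophoresis of FAM-labeled products; gain or loss relative to DMSO.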

[10] = ATG_GATA_CIS: Attagene CIS-FACTORIAL HepG2 Assay for human GATA Binding Protein (AID 2282944); settings: HepG2 GATA cis-element reporter, Attagene multiplex mRNA; actives raise or lower the signal
How it was run: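 Cells: HepG2, transiently transfected with cis-regulated reporter transcription units. Exposure: 24 h. Detection: RT-PCR plus capillary electrophoresis of FAM-labeled fragments. Analysis: bidirectional, DMSO as baseline.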

[11] = ATG_GLI_CIS: Attagene CIS-FACTORIAL HepG2 Assay for human Zinc Finger Protein GLI1 (AID 2282945); settings: HepG2, Attagene cis-factorial reporter mRNA, GLI element; actives raise or lower the signal
How it was run: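 Bidirectional curve fits relative to DMSO, using reporter mRNA levels from RT-PCR plus capillary electrophoresis. Cells were HepG2 transiently carrying cis-regulated reporter constructs, harvested 24 h after dosing.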

[12] = ATG_ISRE_CIS: Attagene CIS-FACTORIAL HepG2 Assay for human Interferon Regulatory Factor 1 (IRF1) binding to an Interferon-Stimulated Response Element (ISRE) (AID 2282948); settings: HepG2 ISRE cis-reporter (Attagene), mRNA transcription readout; actives raise or lower the signal
How it was run: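 HepG2 cells transiently transfected with multiplexed cis-promoter reporter units; after 24 h compound exposure, reporter mRNA quantified by RT-PCR, FAM labelling, HpaI digestion and capillary electrophoresis. Bidirectional fit versus DMSO baseline.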

[13] = ATG_M_32_CIS: Attagene CIS-FACTORIAL HepG2 Assay for M32 Transcription Factor (Internal Marker) (AID 2282949); settings: HepG2 Attagene cis-factorial M32 reporter, mRNA; actives raise or lower the signal;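 further: background control marker of the multiplexed CIS panel rather than a real target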
How it was run: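 Fluorescent capillary electrophoresis peaks of HpaI-digested, FAM-labelled RT-PCR reporter products give the signal. Source: transiently transfected human liver HepG2 cells, 24 h after chemical dosing; bidirectional fitting against DMSO.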

[14] = ATG_M_06_CIS: Attagene CIS-FACTORIAL HepG2 Assay for M06 Transcription Factor (Internal Marker) (AID 2282950); settings: HepG2 Attagene CIS-FACTORIAL M06 internal marker reporter; actives raise or lower the signal
How it was run: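 Measured 24 h post-dosing in transiently transfected HepG2 cells, this internal-marker endpoint reports reporter mRNA via RT-PCR with fluorescent primer extension and capillary electrophoresis. DMSO served as negative control and baseline for bidirectional fitting.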

[15] = biological target: Hypoxia-inducible factor 1-alpha (Homo sapiens) (UniProt Q16665); test: ATG_HIF1a_CIS: Attagene CIS-FACTORIAL HepG2 Assay for human Hypoxia Inducible Factor 1 (HIF1A) (AID 2282951); settings: HepG2 Attagene cis-factorial HIF1a reporter transcription; actives raise or lower the signal
How it was run: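 HepG2 cells transiently transfected with multiplexed cis-promoter reporter units; reporter mRNA read 24 h after dosing by RT-PCR, 6-FAM primer-extension labelling, HpaI digestion and capillary electrophoresis. Bidirectional fit versus DMSO baseline.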

[16] = biological target: Hepatocyte nuclear factor 6 (Homo sapiens) (UniProt Q9UBC0); test: ATG_HNF6_CIS: Attagene CIS-FACTORIAL HepG2 Assay for human Hepatocyte Nuclear Factor 6 (HNF6) (AID 2282952); settings: HepG2 Attagene cis-factorial HNF6 reporter transcription; actives raise or lower the signal
How it was run: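 Reporter mRNA induction or loss in HepG2 after 24 h exposure; transient cis-MRTU transfection; fragments quantified by capillary electrophoresis; bidirectional analysis, DMSO as negative control.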

[17] = biological target: Heat shock factor protein 1 (Homo sapiens) (UniProt Q00613); test: ATG_HSE_CIS: Attagene CIS-FACTORIAL HepG2 Assay for human Heat Shock Transcription Factor 1 (HSE) (AID 2282953); settings: HepG2 HSE cis-reporter, Attagene RNA transcription; actives raise or lower the signal
How it was run: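 Reporter mRNA induction in HepG2 is measured 24 h after dosing, using transiently transfected multiplexed cis-regulated reporter units. Signal comes from capillary electrophoresis of labelled RT-PCR products, with DMSO as negative control.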

[18] = ATG_GRE_CIS: Attagene CIS-FACTORIAL HepG2 Assay for human Glucocorticoid Response Elements (GRE) (AID 2282947); settings: HepG2 GRE cis-reporter, Attagene multiplex mRNA; actives raise or lower the signal
How it was run: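 Transient MRTU transfection of human HepG2 liver cells; cis-regulated reporters report endogenous factors. 24 h dosing → RNA isolation → RT-PCR → 6-FAM primer extension → HpaI cut → CE fragment analysis. Bidirectional fit, DMSO negative control.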

[19] = ATG_MRE_CIS: Attagene CIS-FACTORIAL HepG2 Assay for human Metal Responsive Element (MRE) (AID 2282954); settings: HepG2 MRE cis-reporter transcription, Attagene multiplex; actives raise or lower the signal
How it was run: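 Transient MRTU transfection of HepG2 (FuGene 6); 24 h dosing; total RNA → oligo(dT) RT, PCR, 6-FAM primer extension, HpaI cut, CE. Bidirectional fit vs DMSO.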

Sequence of Hypoxia-inducible factor 1-alpha (Homo sapiens) (Q16665 whole entry, looked up): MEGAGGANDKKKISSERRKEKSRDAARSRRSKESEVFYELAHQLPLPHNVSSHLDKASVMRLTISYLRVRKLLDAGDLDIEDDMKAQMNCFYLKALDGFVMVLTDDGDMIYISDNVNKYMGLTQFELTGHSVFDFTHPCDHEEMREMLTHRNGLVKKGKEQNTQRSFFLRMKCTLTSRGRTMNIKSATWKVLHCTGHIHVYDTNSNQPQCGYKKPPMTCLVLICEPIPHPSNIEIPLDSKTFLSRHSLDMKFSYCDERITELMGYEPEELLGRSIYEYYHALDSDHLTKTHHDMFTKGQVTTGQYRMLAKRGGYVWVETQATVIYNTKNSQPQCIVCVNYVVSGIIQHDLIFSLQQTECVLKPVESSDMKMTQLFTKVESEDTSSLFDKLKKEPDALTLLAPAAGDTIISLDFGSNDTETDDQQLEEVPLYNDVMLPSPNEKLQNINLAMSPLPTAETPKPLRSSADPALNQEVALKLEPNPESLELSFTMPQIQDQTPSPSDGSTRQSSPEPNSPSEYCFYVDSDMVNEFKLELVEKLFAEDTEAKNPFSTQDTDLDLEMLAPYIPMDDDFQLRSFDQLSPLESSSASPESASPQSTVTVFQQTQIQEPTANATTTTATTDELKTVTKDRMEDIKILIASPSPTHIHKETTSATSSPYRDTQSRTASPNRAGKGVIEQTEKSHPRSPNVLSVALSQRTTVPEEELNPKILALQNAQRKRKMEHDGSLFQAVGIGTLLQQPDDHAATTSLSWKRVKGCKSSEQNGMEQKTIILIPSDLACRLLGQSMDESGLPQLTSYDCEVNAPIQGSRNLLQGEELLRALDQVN
Sequence of Hepatocyte nuclear factor 6 (Homo sapiens) (Q9UBC0 whole entry, looked up, the tested form may be a part): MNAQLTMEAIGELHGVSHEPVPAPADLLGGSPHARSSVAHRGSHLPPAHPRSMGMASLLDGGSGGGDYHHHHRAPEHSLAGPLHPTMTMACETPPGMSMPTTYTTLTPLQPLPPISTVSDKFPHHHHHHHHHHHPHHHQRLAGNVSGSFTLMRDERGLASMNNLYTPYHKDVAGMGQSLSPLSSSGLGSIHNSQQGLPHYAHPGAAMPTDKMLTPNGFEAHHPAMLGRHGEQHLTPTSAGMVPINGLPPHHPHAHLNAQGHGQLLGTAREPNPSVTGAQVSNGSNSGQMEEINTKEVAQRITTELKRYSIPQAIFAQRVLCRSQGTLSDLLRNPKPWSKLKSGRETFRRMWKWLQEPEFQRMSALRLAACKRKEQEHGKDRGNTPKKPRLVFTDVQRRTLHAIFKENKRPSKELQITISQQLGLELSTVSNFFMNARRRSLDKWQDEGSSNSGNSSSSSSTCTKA
Sequence of Hepatocyte nuclear factor 3-beta (Homo sapiens) (Q9Y261 whole entry, looked up): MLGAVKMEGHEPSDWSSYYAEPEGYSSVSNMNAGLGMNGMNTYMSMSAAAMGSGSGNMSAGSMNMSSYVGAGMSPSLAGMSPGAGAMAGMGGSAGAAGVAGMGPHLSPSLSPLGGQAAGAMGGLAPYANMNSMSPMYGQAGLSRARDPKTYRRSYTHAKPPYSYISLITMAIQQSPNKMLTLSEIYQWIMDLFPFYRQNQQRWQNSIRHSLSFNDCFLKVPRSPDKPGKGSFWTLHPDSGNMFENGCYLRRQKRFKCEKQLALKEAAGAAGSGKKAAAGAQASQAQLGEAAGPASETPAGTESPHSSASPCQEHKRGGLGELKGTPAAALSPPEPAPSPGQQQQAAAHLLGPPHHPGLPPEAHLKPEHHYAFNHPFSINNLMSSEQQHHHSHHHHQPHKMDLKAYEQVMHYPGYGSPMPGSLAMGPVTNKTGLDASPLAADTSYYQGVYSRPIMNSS
Sequence of Transcription factor E2F1 (Homo sapiens) (Q01094 whole entry, looked up): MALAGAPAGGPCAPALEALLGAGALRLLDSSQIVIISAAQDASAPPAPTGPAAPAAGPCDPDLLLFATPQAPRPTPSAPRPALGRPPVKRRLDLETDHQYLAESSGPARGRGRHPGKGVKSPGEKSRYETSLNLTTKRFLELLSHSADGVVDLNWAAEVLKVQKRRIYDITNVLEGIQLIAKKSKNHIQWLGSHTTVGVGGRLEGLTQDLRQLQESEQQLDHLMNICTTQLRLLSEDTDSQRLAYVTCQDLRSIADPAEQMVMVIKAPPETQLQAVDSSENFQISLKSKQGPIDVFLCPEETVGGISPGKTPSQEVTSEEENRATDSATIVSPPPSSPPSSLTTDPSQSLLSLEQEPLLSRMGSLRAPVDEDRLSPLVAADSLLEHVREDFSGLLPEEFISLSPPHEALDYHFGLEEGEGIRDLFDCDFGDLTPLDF
Sequence of Heat shock factor protein 1 (Homo sapiens) (Q00613 whole entry, looked up): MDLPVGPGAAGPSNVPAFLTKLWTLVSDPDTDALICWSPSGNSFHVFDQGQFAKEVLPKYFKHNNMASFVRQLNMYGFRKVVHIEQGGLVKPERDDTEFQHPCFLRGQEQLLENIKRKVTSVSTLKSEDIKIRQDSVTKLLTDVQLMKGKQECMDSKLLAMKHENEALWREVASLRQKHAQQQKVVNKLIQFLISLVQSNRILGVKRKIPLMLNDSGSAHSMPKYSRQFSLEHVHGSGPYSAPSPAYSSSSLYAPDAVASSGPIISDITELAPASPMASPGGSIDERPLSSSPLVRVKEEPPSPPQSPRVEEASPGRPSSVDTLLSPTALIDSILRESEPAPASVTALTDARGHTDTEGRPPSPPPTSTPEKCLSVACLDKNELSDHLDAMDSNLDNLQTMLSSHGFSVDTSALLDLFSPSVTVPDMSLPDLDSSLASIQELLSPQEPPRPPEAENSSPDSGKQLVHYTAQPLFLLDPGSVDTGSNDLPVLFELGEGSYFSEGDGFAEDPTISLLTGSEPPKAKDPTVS

Row | Structure (SMILES) | outcome [1] | outcome [2] | outcome [3] | outcome [4] | outcome [5] | outcome [6] | outcome [7] | outcome [8] | outcome [9] | outcome [10] | outcome [11] | outcome [12] | outcome [13] | outcome [14] | outcome [15] | outcome [16] | outcome [17] | AC50 [6] | outcome [18] | outcome [19]
1 | N#CCCNCCC#N | inactive | inactive | inactive | inactive | inactive | inactive | inactive | inactive | inactive | inactive | inactive | inactive | inactive | inactive | inactive | inactive | inactive | – | – | –
2 | C=C/C(C)=C/C/C=C(\C)CCC=C(C)C | inactive | inactive | inactive | inactive | inactive | – | inactive | inactive | inactive | inactive | inactive | inactive | – | inactive | inactive | inactive | inactive | 56.8 µM (active) | inactive | inactive
3 | CCOC(=O)C(=O)OCC | inactive | inactive | inactive | inactive | inactive | inactive | inactive | inactive | inactive | inactive | inactive | inactive | – | inactive | inactive | inactive | – | – | inactive | –
4 | CCCCCc1cccc(=O)o1 | inactive | inactive | inactive | inactive | inactive | inactive | inactive | inactive | inactive | inactive | inactive | inactive | inactive | inactive | – | – | inactive | – | – | inactive
5 | CCCCC1CCCCC(=O)O1 (stereo not drawn) | inactive | inactive | inactive | inactive | inactive | inactive | inactive | inactive | inactive | inactive | inactive | inactive | inactive | – | inactive | – | – | – | inactive | inactive
6 | CC(=O)Nc1cc(S(=O)(=O)O)cc2cc(S(=O)(=O)O)c(N=Nc3ccccc3)c(O)c12 | inactive | inactive | inactive | inactive | inactive | inactive | inactive | inactive | inactive | inactive | inactive | inactive | inactive | inactive | inactive | inactive | inactive | – | – | inactive
7 | Nc1ccn([C@H]2CC[C@@H](CO)O2)c(=O)n1 | inactive | inactive | inactive | inactive | inactive | inactive | inactive | inactive | inactive | inactive | inactive | inactive | inactive | inactive | – | inactive | inactive | – | – | inactive
8 | CC(CO)c1ccccc1 (stereo not drawn) | inactive | inactive | inactive | inactive | inactive | inactive | inactive | inactive | inactive | inactive | inactive | inactive | inactive | inactive | inactive | inactive | inactive | – | – | inactive
9 | C=COCC1CCC(COC=C)CC1 (stereo not drawn) | inactive | inactive | inactive | inactive | inactive | inactive | inactive | inactive | inactive | inactive | inactive | inactive | – | inactive | inactive | inactive | – | – | inactive | inactive
10 | C=C(C)C(=O)OCCN(C)C | inactive | inactive | inactive | inactive | inactive | inactive | inactive | inactive | inactive | inactive | inactive | inactive | inactive | inactive | inactive | inactive | inactive | – | – | inactive
11 | CCOC(=O)CCCCCCCCC(=O)OCC | inactive | inactive | inactive | inactive | inactive | inactive | inactive | inactive | inactive | inactive | inactive | inactive | inactive | inactive | inactive | inactive | – | – | – | inactive
12 | c1coc(CNc2ncnc3nc[nH]c23)c1 | inactive | inactive | inactive | inactive | inactive | inactive | inactive | inactive | inactive | inactive | inactive | inactive | – | inactive | inactive | inactive | inactive | – | inactive | inactive
13 | CCCCCCC(O)CCOC(C)=O (stereo not drawn) | inactive | inactive | inactive | inactive | inactive | inactive | inactive | inactive | inactive | inactive | inactive | inactive | inactive | inactive | inactive | inactive | inactive | – | – | inactive
14 | NC(N)=NC(N)=NCCc1ccccc1 | inactive | inactive | inactive | inactive | inactive | inactive | inactive | inactive | inactive | inactive | inactive | inactive | inactive | – | inactive | inactive | inactive | – | inactive | inactive
15 | CCCCC(CC)COCCO (stereo not drawn) | inactive | inactive | inactive | inactive | inactive | inactive | inactive | inactive | inactive | inactive | inactive | inactive | – | inactive | inactive | inactive | inactive | – | inactive | inactive
16 | COC(=O)c1cccc(C(=O)OC)c1 | inactive | inactive | inactive | inactive | inactive | inactive | inactive | inactive | inactive | inactive | inactive | inactive | inactive | inactive | inactive | inactive | inactive | – | – | inactive
